# Data as given in PubChem BioAssay (EPA / NIEHS).
# Where “and” joins values, the source holds several entries; their conditions need not be identical. Equal values may be shown once. Calls of active or inactive are those of the source. Rule for the calls: active = hit-call score of the fitted dose curve at least 0.9, where 1 is the maximum; inactive = score below 0.9.
# Read-out: Tissue Factor, F3 (gene 2152)
# Assay: BSK_LPS_TissueFactor: BioMAP Diversity Plus: LPS Assay for Tissue Factor Biomarker Activity (AID 2283084)
# Conditions: primary human HUVEC with PBMC; actives raise or lower the signal
# Method: BSK_LPS is a cell-based, multiplexed-readout assay that uses umbilical vein endothelium and peripheral blood mononuclear cells, a human vascular primary cell co-culture, with measurements taken at 24 hours after chemical dosing in a 96-well plate.BSK_LPS_TissueFactor is an assay component measured in the BSK_LPS assay. It measures CD142 Tissue Factor antibody related to regulation of gene expression using ELISA technology.Data from the assay component BSK_LPS_TissueFactor was analyzed into 1 assay endpoint. This assay endpoint, BSK_LPS_TissueFactor, was analyzed with bidirectional fitting relative to DMSO as the negative control and baseline of activity. Using a type of binding reporter, gain or loss-of-signal activity can be used to understand changes in the signaling as they relate to the gene F3. Furthermore, this assay endpoint can be referred to as a primary readout, because this assay has produced multiple assay endpoints where this one serves a signaling function. To generalize the intended target to other relatable targets, this assay endpoint is annotated to the cytokine intended target family, where the subfamily is coagulation factor.
# The levels of cell surface (or secreted, indicated by the prefix "s") biomarker endpoints were measured by ELISA. Overt cytotoxicity to cells in confluent adherent cultures (all systems other than the BT system) was assessed by measuring total protein levels using sulforhodamine B (SRB) staining in parallel cultures at the time of biomarker measurements, indicated as SRB endpoints. For proliferation assays for adherent cell types, individual cell types are cultured at sub-confluence and relative cell numbers quantified by SRB staining at time points optimized for each system (48 h: 3C and CASM3C systems; 72 h: BT and HDF3CGF systems; 96 h: SAg system). SRB was performed by staining cells with 0.1% SRB after fixation with 10% TCA and reading wells at 560 nm.Viability and proliferation of PBMC (T cells) was quantified by Alamar Blue reduction for the SAg and BT systems. For PBMC viability (referred to as PBMC Cytotoxicity within the assay endpoint names), cells were plated (75,000/well in a 96-well plate) and then chemical samples added for 1 h before addition of activators, SEB and TSST-1 (20 ng/mL final concentration each). Cells were incubated for 90 h. Then, Alamar Blue (20 uL/well) (Invitrogen, Cat DAL1100) was added for 6 h, and the plates were read with a fluorescence microplate reader at 546/580 nm (excitation/emission). For PBMC proliferation, cells were plated and activated as above but incubated for only 16 h prior to addition of Alamar Blue. Plates were read after 6 h.
SMILES,outcome,AC50
C#CC(C)(C)NC(=O)c1cc(Cl)cc(Cl)c1,inactive,
COP(=O)(OC)OC(Br)C(Cl)(Cl)Br (stereo not given),,15.2 µM (active)
CC(=NC#N)N(C)Cc1ccc(Cl)nc1,inactive,
CN(C)NC(=O)CCC(=O)O,inactive,
CNC(=O)Oc1cccc2c1OC(C)(C)O2,inactive,
CC(C)N(C(=O)SCC(Cl)=C(Cl)Cl)C(C)C,,30.1 µM (active)
CN(C)[C@@H]1C(=O)C(C(N)=O)=C(O)[C@@]2(O)C(=O)C3=C(O)c4c(O)cccc4[C@@](C)(O)[C@H]3[C@H](O)[C@@H]12,inactive,
CCOP(=S)(OCC)Oc1cc(C)nc(C(C)C)n1,inactive,
Nc1nc(N)nc(NC2CC2)n1,inactive,
C[Si](Cn1cncn1)(c1ccc(F)cc1)c1ccc(F)cc1,inactive,
CCCCN(CC)c1c([N+](=O)[O-])cc(C(F)(F)F)cc1[N+](=O)[O-],inactive,
CCCCOC(=O)c1ccccc1C(=O)O,inactive,
Cc1nn(-c2cc(NS(C)(=O)=O)c(Cl)cc2Cl)c(=O)n1C(F)F,inactive,
CCOP(=S)(Oc1cnc(C(C)(C)C)nc1)OC(C)C (stereo not given),,33.1 µM (active)
CCOP(=O)(SC(C)CC)N1CCSC1=O (stereo not given),inactive,
CC(C1CC1)C(O)(Cn1cncn1)c1ccc(Cl)cc1 (stereo not given),inactive,
CC(C)=CC1C(C(=O)OCN2C(=O)C3=C(CCCC3)C2=O)C1(C)C (stereo not given),inactive,
CC1(C(=O)Nc2ccc(O)c(Cl)c2Cl)CCCCC1,inactive,
CN1COCN(Cc2cnc(Cl)s2)C1=N[N+](=O)[O-],inactive,
Cc1cc(C2CC2)nc(Nc2ccccc2)n1,inactive,

SMILES,outcome,AC50
CCc1cnc(C2=NC(C)(C(C)C)C(=O)N2)c(C(=O)O)c1 (stereo not given),inactive,
CCOC(=O)COc1cc(-c2nn(C)c(OC(F)F)c2Cl)c(F)cc1Cl,inactive,
CCOP(=S)(OCC)SCCSCC,inactive,
CCOP(=S)(OCC)OC(Cl)C(Cl)(Cl)Cl (stereo not given),inactive,
CSc1nc(NC(C)C)nc(NC(C)C)n1,inactive,
CCOP(=S)(OCC)Oc1ccc([N+](=O)[O-])cc1,inactive,
O=c1ccc(=O)[nH][nH]1,inactive,
CC(COc1ccc(Oc2ccccc2)cc1)Oc1ccccn1 (stereo not given),inactive,
S=C1NCCN1,inactive,
O=[N+]([O-])c1cc(C(F)(F)F)c(Cl)c([N+](=O)[O-])c1Nc1ncc(C(F)(F)F)cc1Cl,,1.44 µM (active) and 2.17 µM (active)
C=C(C)[C@H]1Cc2c(ccc3c2O[C@@H]2COc4cc(OC)c(OC)cc4[C@@H]2C3=O)O1,,8.75 µM (active)
CCCSP(=O)(OCC)Oc1ccc(Br)cc1Cl (stereo not given),inactive,
CCc1cccc(CC)c1N(COC)C(=O)CCl,inactive,
CCNc1nc(Cl)nc(NC(C)(C)C#N)n1,inactive,
CCC(=NOC/C=C/Cl)C1=C(O)CC(C2CCOCC2)CC1=O (stereo not given),inactive,
CCCCSP(=O)(SCCCC)SCCCC,inactive,
CC1=NNC(=O)N(/N=C/c2cccnc2)C1,inactive,
COc1cc(OC)nc(Sc2cccc(Cl)c2C(=O)O)n1,inactive,
COP(=O)(OC)C(O)C(Cl)(Cl)Cl (stereo not given),inactive,
CCOP(=O)(NC(C)C)Oc1ccc(SC)c(C)c1 (stereo not given),inactive,
